Screening results deposited in PubChem BioAssay by several laboratories.
An excerpt weighted towards active compounds, which were near 2% of everything screened.
Exocytosis inh: LAMP-1 surface exposure blockers, TALL-104 cells – cell-based, flow cytometry, MLPCN library, primary screen; TALL-104 LAMP-1 surface exposure; cells stimulated with thapsigargin and PMA; 360,000 compounds, 0.66% hits; AID 651702, 2012; inhibition, % at 10 µM;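 active = inhibition above about 55%, limit read from the data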
NOD2-RIPK2 inh: NOD2-RIPK2 binding disruptors in cells, primary screen, fluorescence, CHO cells, BLA complementation | Receptor-interacting serine/threonine-protein kinase 2 (Homo sapiens), O43353 | CCF4 ratio | inhibition, % at 4.98 µM | 360,000 compounds, 0.38% hits | AID 624267, 2012; in the data active = inhibition above about 21%
Beta2AR agonist: beta2AR agonists driving receptor internalization, primary screen, cell-based, FAP fluorogen, flow cytometry; Beta-2 adrenergic receptor (Homo sapiens), P07550; Am2.2-beta2AR cells; response, % (test concentration not listed); 340,000 compounds, 0.43% hits;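 active = response above a set limit, near 3 SD of response in nonfluorescent compounds, cut at about 42% in these data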
Target sequence (P07550 whole entry, looked up): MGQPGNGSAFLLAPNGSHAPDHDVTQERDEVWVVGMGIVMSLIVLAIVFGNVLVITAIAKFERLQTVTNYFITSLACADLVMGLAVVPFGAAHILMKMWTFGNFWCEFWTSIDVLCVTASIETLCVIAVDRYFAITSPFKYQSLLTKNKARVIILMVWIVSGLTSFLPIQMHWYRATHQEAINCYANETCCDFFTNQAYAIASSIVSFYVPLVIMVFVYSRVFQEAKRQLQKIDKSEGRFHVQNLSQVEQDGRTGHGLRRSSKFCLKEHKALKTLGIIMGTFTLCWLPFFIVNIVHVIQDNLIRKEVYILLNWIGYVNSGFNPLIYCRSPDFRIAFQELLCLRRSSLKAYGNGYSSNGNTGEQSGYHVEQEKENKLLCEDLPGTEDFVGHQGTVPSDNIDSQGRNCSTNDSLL
TLR4-MyD88 BLA: inhibitors of TLR4-MyD88 association in cells, primary screen, cell-based, HeLa CL3-4, BLA complementation, FRET ratio; Toll-like receptor 4 (Homo sapiens) + Myeloid differentiation primary response protein …; HeLa CL3-4 TLR4/MyD88 BLA complementation; inhibition, % at 8.4 µM; 200,000 compounds, 0.18% hits; AID 861, 2007; in the data active = inhibition above about 25%
TLR9-MyD88 block: inhibitors of TLR9-MyD88 association in cells, primary screen, cell-based, CHO, BLA complementation, fluorescence. Toll-like receptor 9 (Homo sapiens) + Myeloid differentiation primary response protein …. CCF4 FRET ratio. inhibition, % at 4.98 µM. 340,000 compounds, 0.21% hits;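 active = inhibition above the mean over all tested compounds plus 3 SD, cut at about 21% in these data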
ABHD5-PLIN5 inh: ABHD5-PLIN5 interaction inhibitors, primary screen, cell lysate, split luciferase complementation, luminescence; Perilipin-5 (Homo sapiens) + 1-acylglycerol-3-phosphate O-acyltransferase ABHD5 (Homo …; Split G. princeps luciferase complementation, 4 h; inhibition, % at 4 µM; 360,000 compounds, 0.78% hits;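 active = inhibition above the mean inhibition across every tested compound plus 3 SD, cut at about 22% in these data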
Each line names hits and unclear results; the compound was inactive in the other large screens.

COc1ccc(NC(=O)CCc2nc3ccccc3c(=O)[nH]2)cc1S(=O)(=O)N1CCCCC1	none (no result: TLR4-MyD88 BLA)
Cc1ccc(C)c(NC(=O)c2cc(=O)c3ccccc3o2)c1	none
CCN1CCN(c2nc(N)c([N+](=O)[O-])c(Nc3ccc(C)c(C)c3)n2)CC1	Beta2AR agonist 63
Fc1ccc(Oc2nc(-c3ccccc3)nnc2C(F)(F)F)cc1	none
Cc1cc(=O)oc2cc(OCC(=O)Nc3ccc(N4CCC(C)CC4)cc3)ccc12	Beta2AR agonist 51 (no result: TLR4-MyD88 BLA)
CC(C)(C)c1ccc(CN2N=Nc3ccccc3S2(=O)=O)cc1	Exocytosis inh 97
O=[N+]([O-])c1ccc(Br)c(CN2CCN(c3ncc(Cc4ccccc4)cn3)CC2)c1	none (no result: Beta2AR agonist, TLR4-MyD88 BLA, TLR9-MyD88 block)
CN(C)C(=O)NC1c2ccccc2-c2ccccc21	none (no result: TLR4-MyD88 BLA)
COc1cc([N+](=O)[O-])c2nc(C(=O)O)ccc2c1	none (no result: TLR4-MyD88 BLA)
O=c1oc2c(CN3CCN(CCO)CC3)c(O)ccc2cc1-c1ccccn1	Beta2AR agonist 43 (no result: TLR4-MyD88 BLA)
O=[N+]([O-])c1ccc(Nc2nc(NC3CCCCC3)nc(N3CCCC3)n2)cc1	Exocytosis inh 78
CCN(CC)S(=O)(=O)c1ccc(-c2csc(C)n2)cc1	none
CC(C)Oc1ccc(/C=C/C(=O)NCC2COc3ccccc3O2)cc1 (configuration not stated)	Beta2AR agonist 58 (no result: TLR4-MyD88 BLA)
Cc1ccc(NC(=S)c2nc3ccccc3[nH]2)c(C)c1	none
C=C1CC(COc2cc(=O)oc3ccccc23)(c2ccccc2)OC1=O (configuration not stated)	Beta2AR agonist 72 (no result: TLR4-MyD88 BLA)
COc1ccc(C(c2c(O)ccc3ccccc23)N2CCOCC2)c(OC)c1 (configuration not stated)	NOD2-RIPK2 inh 48, ABHD5-PLIN5 inh 96
O=C(CCc1ccccc1)c1ccc2c(c1)OCCCO2	none
CC(C)(C)NC(=O)C(C1CC1)n1c(=O)c(-c2ccccc2)nc2ccccc21 (configuration not stated)	none (no result: Beta2AR agonist, TLR4-MyD88 BLA, TLR9-MyD88 block)
CC1(C(=O)NCc2ccccc2)CSCC(=O)N1CCOc1ccccc1 (configuration not stated)	none (no result: Beta2AR agonist, TLR4-MyD88 BLA, TLR9-MyD88 block)
Cn1cnc2ncnn2c1=S	none (no result: Beta2AR agonist, TLR4-MyD88 BLA)
Cc1ccc2nc(N(CCCN(C)C)C(=O)c3ccc4c(c3)CCCC4)sc2c1	ABHD5-PLIN5 inh 22
O=[N+]([O-])c1c(Nc2ccccn2)cc(Cl)c2nonc12	Exocytosis inh 97, Beta2AR agonist 63 (no result: TLR4-MyD88 BLA)
CC(=O)C(C(C)=O)c1c(Cl)c(O)c(O)c2c(C(=O)c3ccccc3)coc12	Exocytosis inh 91
Cc1[nH]c2ccccc2c1/C=N/Nc1nc2ccccc2[nH]1	Exocytosis inh 72 (no result: TLR4-MyD88 BLA, TLR9-MyD88 block)
c1ccc(-c2nc(-n3nc4ccccc4n3)nc3ccccc23)cc1	Exocytosis inh 65
O=C1C=CC(=C(c2ccc(O)cc2)c2ccc(O)cc2)C=C1	ABHD5-PLIN5 inh 78 (no result: TLR4-MyD88 BLA)
CCOc1cccc2sc(N(CCCN(C)C)C(=O)c3ccc(S(=O)(=O)N4CCc5ccccc5C4)cc3)nc12	none (no result: TLR4-MyD88 BLA)
O=C(NCCc1cccnc1)C1CCC(=O)N(CCc2cccc(F)c2)C1 (configuration not stated)	ABHD5-PLIN5 inh 22 (no result: TLR4-MyD88 BLA)
CCC(C(=O)Nc1c(C)cccc1C)n1c(-c2ccc(-c3ccccc3)cc2)nc2ccccc21 (configuration not stated)	none (no result: Beta2AR agonist, TLR4-MyD88 BLA, TLR9-MyD88 block)
Cc1ccc(NC2=C/C(=N/S(=O)(=O)c3cccs3)c3ccccc3C2=O)cc1	Beta2AR agonist 43
O=C(c1cc(-c2ccco2)nn1-c1cccc(Cl)c1)N1CCCCC1	ABHD5-PLIN5 inh 48
O=Cc1ccc(-c2ccccc2C(=O)O)o1	none
C/C(=N\Nc1cc(C)nc(-c2ccccc2O)n1)c1ccccc1	none
COC(=O)c1ccccc1NC1=C/C(=N\S(=O)(=O)c2ccc(C(=O)O)cc2)c2ccccc2C1=O	Beta2AR agonist 61 (no result: TLR4-MyD88 BLA)
CC1=C(C(=O)N(C(C)C)C(C)C)CC(CC(=O)NC2CCCC2)C(=O)N1CCC1=CCCCC1 (configuration not stated)	none (no result: Beta2AR agonist, TLR4-MyD88 BLA, TLR9-MyD88 block)
CC1CCCCC1NC(=O)c1cc(S(=O)(=O)N2CCOCC2)ccc1Cl (configuration not stated)	none (no result: TLR4-MyD88 BLA)
COc1cc2c(cc1OC)C(c1ccc(-c3ccccc3Cl)o1)=NCC2	none
Cc1ccc(S(=O)(=O)/N=C2\C=C(Nc3ccc(O)cc3)C(=O)c3ccccc32)cc1	Beta2AR agonist 74 (no result: Exocytosis inh, TLR4-MyD88 BLA)
CCOC(=O)Cn1c(-c2ccccc2)cc(SC)c(C#N)c1=O	Exocytosis inh 61 (no result: TLR4-MyD88 BLA)
CCc1ccc(NC(=O)COc2coc(CN3CCN(c4ccccc4)CC3)cc2=O)cc1	none (no result: TLR4-MyD88 BLA)
COc1ccc2c3c(ccc2c1)C(=O)/C(=C/O)CC3	none (no result: TLR4-MyD88 BLA)
NC(N)=N/N=C/c1ccc(OCc2ccccc2Cl)cc1	Beta2AR agonist 53
NC(N)=N/N=C/c1ccccc1	none
COc1ccc2c(c1)-c1c(sn(-c3ccc(OC)c(OC)c3)c1=S)C(C)(C)N2	Exocytosis inh 66
Cc1cc(=O)oc2cc(OC(C)C(=O)Nc3ccc(N4CCCCC4)cc3)ccc12 (configuration not stated)	none (no result: TLR4-MyD88 BLA)
O=C1c2ccccc2C(=O)N1c1nccs1	none (no result: TLR4-MyD88 BLA)
CCOC(=O)C(C(=O)OCC)c1cc(Br)c2noc3c2c1C(=O)c1ccccc1-3	Exocytosis inh 98
O=C(Nc1cccc(Cl)c1)c1ccc2sc([C@H]3C[C@H](O)[C@@H](CO)O3)nc2c1	none (no result: Beta2AR agonist, TLR4-MyD88 BLA, TLR9-MyD88 block)
O=C1C2C3C=CC(CO)(O3)C2C(=O)N1c1ccccc1-c1ccccc1 (configuration not stated)	Exocytosis inh 64, NOD2-RIPK2 inh 81, Beta2AR agonist 55, ABHD5-PLIN5 inh 45
CCOC(=O)CSc1ccc(-c2nc3cc(C)c(C)cc3[nH]2)cn1	none
Cc1cccc(N2CCN(c3nc4ccccc4n4cnnc34)CC2)c1C	Beta2AR agonist 42
CC/C(=C\C1CCCCC1)C(NP(=O)(c1ccccc1)c1ccccc1)c1ccccc1 (configuration not stated)	Exocytosis inh 59
CCOc1ccc2[nH]cc(-c3csc(N)n3)c2c1	none (no result: TLR4-MyD88 BLA)
